Laboratory results taken from PubChem BioAssay AID1159580 (chemical genetic matrix, 2015).
Values joined by “and” are separate entries in the source; they are usually repeats but may differ in a detail not shown here. Equal entries are not always repeated. The whole screen tested about 5,500 compounds, of which about 2,000 (36%) were called active. Roughly 18% stayed inconclusive and do not appear here. Rule as the data show it: active = normalized growth mostly below about 0.91 (no sharp cut-off); inconclusive = no clear call, values can overlap the other calls; inactive = mostly above about 0.92. Some of the results follow.

Test: chemical genetic growth profiling, strain panel (AID 1159580);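 also: tested at 20 µM; growth read once vehicle control cultures reached saturation at 30 °C; 1 = growth at the plate median or of vehicle wells; lower values mean less growth of the strain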
Conditions: S. cerevisiae deletion strains, growth OD

Measured: normalized growth

COC1=CC(=O)C[C@@H](C)[C@]12Oc1c(Cl)c(OC)cc(OC)c1C2=O
inactive: locus YAL013W, strain DEP1, hits give low values 1.02 | locus YAL021C, strain ccr4, hits give low values 1.01 | locus YAL026C, strain drs2, hits give low values 0.989 | locus YAL030W, strain snc1, hits give low values 0.988 | locus YBL061C, strain skt5, hits give low values 0.972 | locus YBR009C, strain hhf1, hits give low values 0.937 | locus YBR021W, strain FUR4, hits give low values 1 | locus YBR023C, strain chs3, hits give low values 0.978 | locus YBR171W, strain sec66, hits give low values 0.961 | locus YBR229C, strain ROT2, hits give low values 0.954 | locus YBR231C, strain swc5, hits give low values 1 | locus YBR279W, strain paf1, hits give low values 0.987 | locus YCL011C, strain gbp2, hits give low values 0.963 | locus YCL016C, strain dcc1, hits give low values 0.958 | locus YCL029C, strain bik1, hits give low values 0.987 | locus YCL061C, strain MRC1, hits give low values 1 | locus YCL069W, strain vba3, hits give low values 0.979 | locus YCR088W, strain abp1, hits give low values 0.979 | locus YDL005C, strain med2, hits give low values 0.996 | locus YDL035C, strain GPR1, hits give low values 0.95 | locus YDL040C, strain nat1, hits give low values 0.995 | locus YDL074C, strain BRE1, hits give low values 1.02 | locus YDL101C, strain DUN1, hits give low values 1 | locus YDL134C, strain PPH21, hits give low values 0.97 | locus YDL185W, strain tfp1, hits give low values 0.972 | locus YDL192W, strain arf1, hits give low values 0.988 | locus YDR001C, strain nth1, hits give low values 0.982 | locus YDR069C, strain doa4, hits give low values 0.991 | locus YDR101C, strain arx1, hits give low values 0.992 | locus YDR137W, strain rgp1, hits give low values 0.954 | locus YDR150W, strain NUM1, hits give low values 0.996 | locus YDR159W, strain sac3, hits give low values 1.02 | locus YDR162C, strain NBP2, hits give low values 0.932 | locus YDR195W, strain ref2 1.03 | locus YDR297W, strain sur2, hits give low values 1 | locus YDR318W, strain mcm21, hits give low values 0.988 | locus YDR334W, strain swr1, hits give low values 0.993 | locus YDR335W, strain msn5, hits give low values 0.986 | locus YDR388W, hits give low values 1 | locus YDR392W, strain spt3, hits give low values 0.907 | locus YDR502C, strain sam2, hits give low values 0.999 | locus YEL003W, strain gim4, hits give low values 0.986 | locus YEL037C, strain rad23, hits give low values 0.984 | locus YEL061C, strain CIN8 (second series), hits give low values 0.977 | locus YEL061C, strain CIN8, hits give low values 0.996 | locus YER015W, strain faa2, hits give low values 0.971 | locus YER016W, strain bim1, hits give low values 0.971 | locus YER110C, hits give low values 0.989 | locus YER111C, strain swi4, hits give low values 0.979 | locus YER155C, strain BEM2 (second series), hits give low values 1.01 | locus YER155C, strain BEM2, hits give low values 1.01 | locus YER167W, strain BCK2, hits give low values 0.981 | locus YFR010W, strain ubp6, hits give low values 0.987 | locus YGL078C, strain dbp3, hits give low values 0.987 | locus YGL086W, strain mad1, hits give low values 0.994 | locus YGL167C, strain pmr1, hits give low values 0.97 | locus YGL173C, strain kem1, hits give low values 0.984 | locus YGL227W, strain vid30, hits give low values 0.978 | locus YGL240W, strain doc1, hits give low values 1.01 | locus YGL248W, strain PDE1, hits give low values 1.01 | locus YGL253W, strain hxk2, hits give low values 0.994 | locus YGR078C, strain PAC10, hits give low values 1.01 | locus YGR135W, strain pre9, hits give low values 1.01 | locus YGR229C, strain SMI1, hits give low values 0.978 | locus YGR252W, strain gcn5, hits give low values 0.992 | locus YHR013C, strain ard1, hits give low values 0.975 | locus YHR027C, strain rpn1, hits give low values 0.975 | locus YHR030C, strain SLT2, hits give low values 0.988 and 1.01 | locus YHR079C, strain IRE1 (second series), hits give low values 0.995 | locus YHR079C, strain IRE1, hits give low values 1.01 | locus YHR094C, strain hxt1, hits give low values 0.988 | locus YHR129C, strain ARP1, hits give low values 0.996 | locus YHR142W, strain chs7, hits give low values 0.934 | locus YHR200W, strain rpn10, hits give low values 0.983 | locus YIL066C, strain RNR3, hits give low values 0.937 | locus YIL073C, strain SPO22, hits give low values 0.997 | locus YIL125W, strain kgd1, hits give low values 0.986 | locus YIR030C, strain dcg1, hits give low values 1.01 | locus YJL092W, strain hpr5, hits give low values 0.987 | locus YJL095W, strain BCK1 (second series), hits give low values 0.977 | locus YJL095W, strain BCK1, hits give low values 1.06 and 1.01 | locus YJL115W, strain asf1, hits give low values 0.981 | locus YJL129C, strain trk1, hits give low values 0.964 | locus YJL134W, strain LCB3, hits give low values 0.987 | locus YJL154C, strain vps35, hits give low values 0.983 | locus YJL164C, strain tpk1, hits give low values 0.964 | locus YJL166W, strain qcr8, hits give low values 1 | locus YJL168C, strain set2, hits give low values 0.989 | locus YJL187C, strain SWE1 (second series), hits give low values 1.03 | locus YJL187C, strain SWE1, hits give low values 0.983 | locus YJR043C, strain POL32, hits give low values 0.964 | locus YJR066W, strain TOR1, hits give low values 0.969
